These results are taken from PubChem BioAssay AID624297 (National Center for Advancing Translational Sciences (NCATS), 2012).

SMILES strings stand for the structures. Out of some 340,000 compounds screened, about 6,200 (1.8%) were called active. A call without a number means that no potency is given here. About 10% were inconclusive and are not listed. The call rests on the fitted dose curve; in most records, active means well fitted activation curve with a large enough effect; inconclusive means small, poorly fitted or top-dose-only effect; inactive means no such curve, though single readings can be large or run the other way. This excerpt belongs to a sample that is enriched for actives.
Potency means the concentration at half of the fitted maximal effect.

This assay is described as follows: A quantitative high throughput screen for small molecules that induce DNA re-replication in SW480 colon adenocarcinoma cells. Further: nearly all actives have a fitted effect of over 55% in size. Conditions: Hoechst DNA content imaging, 48 h; series mostly up to 46.1 µM. Summed up:
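Quantitative HTS format with DMSO vehicle controls; 48 hr drug incubation at 37 C, then 40 min Hoechst staining and scanning imager measurement at 405 nm excitation.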
As to `Cc1cccc(C)c1NC(=O)C(Cl)C(=O)c1ccccc1` (stereo not drawn), the Potency is 16.4 µM (active). For the compound `O=C(COC(=O)c1ccc(Br)o1)NC12CC3CC(CC(C3)C1)C2`, the Potency entry is “inactive”.

Regarding `CCOc1ccc(N(C(=O)c2snc(C(N)=O)c2N)C(C(=O)NCC2CCCO2)c2c[nH]c3ccccc23)cc1` (stereo not drawn), the Potency result is “inactive”.

Take `COc1cc2cc(C(=O)N/N=C/c3cccc(OC)c3OC)[nH]c2cc1OC`: the Potency entry was “inactive”. To `COc1ccc(CN2CCC(n3nccc3NC(=O)CCCc3ccccc3)CC2)cc1C` belongs 18.4 µM (active). Turning to `O=C(Cc1ccc(Cl)c(Cl)c1)Nc1ccc(SC(F)F)cc1`, the Potency entry was “inactive”. In the case of `COCC(=O)N(C)[C@H]1C[C@H]2c3cc(Oc4ccccc4C)ccc3CCN2C(=O)[C@H]1[C@H](C)O`, the Potency result was “inactive”. Take `COc1ccc(C(=O)NCC(=O)N/N=C/c2cccnc2)cc1`: the Potency entry is “inactive”.

With `OCC1(CCOc2ccccc2)CCN(Cc2cn[nH]c2-c2ccccc2)CC1`, the Potency entry is “inactive”. With `C[C@H](NC(=O)OC(C)(C)C)c1nnc(SCC(=O)Nc2ccc(Br)cc2)o1`, the Potency result was “inactive”. For `CC1CCCN(C(=O)Cn2c(=O)oc3cc(S(=O)(=O)N4CCCCC4C)ccc32)C1` (stereo not drawn), the Potency entry was “inactive”.

For `CCOC(=O)C1(CCOc2ccccc2)CCN(Cc2cc(OC)c(O)cc2Cl)CC1`, the Potency result is “inactive”. To `NS(=O)(=O)c1ccc(CCNC(=O)c2ccc(Cl)c(S(=O)(=O)N3CCCCCC3)c2)cc1` belongs “inactive”; to `Cc1ccc(C(=O)N/N=C/c2cccc3ccccc23)cn1`, “inactive”; to `O=C(Cc1cccc2ccccc12)NCCC1=CCCCC1`, “inactive”. On to `COC(=O)c1ccc(CNC(=O)Cn2cc(C)c(=O)[nH]c2=O)cc1`, for which the Potency entry was “inactive”. Then `CCOC(=O)C1=CN(Cc2ccc(Br)cc2)S(=O)(=O)N(C)C1C` (stereo not drawn), with “inactive”; and `Cc1ccccc1N1CCN(C(=O)c2cccnc2)CC1`, with “inactive”; and `O=C(COc1ccc(Cl)cc1)NCCC1=CCCCC1`, with “inactive”. On to `CS(=O)(=O)c1ccc(C(=O)NNC(=O)c2cccs2)cc1`, for which the Potency result was “inactive”. As for `COc1ccc2nc(N3C(=O)C(O)=C(C(=O)c4ccco4)C3c3ccco3)sc2c1` (stereo not drawn), the Potency entry was “inactive”.

Turning to `CCOC(=O)c1c(C)[nH]c(C)c1S(=O)(=O)N(C)CC(=O)Nc1ccccc1C`, the Potency entry was “inactive”. Regarding `CC(C)(C)c1ccc(C(=O)NCc2ccco2)cc1`, the Potency entry was “inactive”. With `CSCCC(NS(=O)(=O)c1ccc(C)cc1)C(=O)N(C)CC(=O)Nc1ccccc1Br` (stereo not drawn), the Potency result is “inactive”. To `C[C@@H]1ON(C)[C@H]2C[C@H]3c4cc(N5CCN(C)CC5)ccc4CCN3C(=O)[C@@H]12` belongs “inactive”.

In the case of `C/C=C/c1ccc(OCC(=O)NNC(=O)CN(C)S(=O)(=O)c2ccc(C)cc2)c(OC)c1`, the Potency entry was “inactive”.

With `CC(C)(C)c1ccc(C(=O)NCC(=O)OCN2C(=O)c3ccccc3C2=O)cc1`, the Potency result was “inactive”.

As to `CCOC(=O)C1CCCN(C(=O)c2ccc(C)c(S(=O)(=O)N3CCCCC3)c2)C1` (stereo not drawn), the Potency result was “inactive”.

In the case of `Cc1cc(Cl)ccc1OCCCC(=O)NCc1ccncc1`, the Potency result is “inactive”. As for `COc1cc2c(cc1CNC[C@H]1O[C@@H](n3cnc(C(N)=O)n3)[C@H](O)[C@@H]1O)OCO2`, the Potency entry is “inactive”. Regarding `CC1CCCCC1NC(=O)/C(C#N)=C/C=C/c1ccccc1[N+](=O)[O-]` (stereo not drawn), the Potency is 6.51 µM (active).

Consider `COc1ccc(/C=C2\SC(=S)N(CCC(=O)Nc3ccccn3)C2=O)cc1OC`, for which the Potency result was “inactive”. On to `CCCOc1ccccc1C1CC(=O)Nc2cc3c(cc21)OCO3` (stereo not drawn), for which the Potency was 3.66 µM (active). As for `Cc1c(C(=O)N2CCCc3ccccc32)sc2nc(-c3ccccc3)cn12`, the Potency entry is “inactive”. For the compound `Cc1nc2ccccc2c(C(=O)O)c1-c1ccccn1`, the Potency result was “inactive”.

In the case of `O=C(COc1cccnc1[N+](=O)[O-])Nc1ccc(Cl)cc1F`, the Potency result is “inactive”. As for `Cc1c(C(=O)N2CCCc3ccccc32)oc2ccccc12`, the Potency result was “inactive”.

With `CCn1cc(CN2CCC(C(=O)Nc3cccc(-c4cccc(Cl)c4)c3)CC2)cn1`, the Potency is 18.4 µM (active). Turning to `CCCC(O)(c1ccccc1)C(c1ccccc1)c1ccccn1` (stereo not drawn), the Potency entry is “inactive”. Consider `NC(=O)c1ncn([C@@H]2O[C@H](CNCc3cnc(N4CCOCC4)s3)[C@@H](O)[C@H]2O)n1`, for which the Potency result is “inactive”.

`CCOc1ccccc1NC(=O)Cn1nnc(C(=O)NCc2cccs2)c1N`: the Potency was 0.146 µM (active). `CC(=O)Nc1ccc(NC(=O)COC(=O)C2CCC(C(C)(C)C)CC2)cc1` (stereo not drawn): the Potency entry was “inactive”. Then `O=C(N/N=C/c1c[nH]c2ccccc12)c1ccccc1O`, with “inactive”; and `CC(C)CN1CC(C)C(=O)N(c2ccccc2)C1=S` (stereo not drawn), with “inactive”; and `CC(OC(=O)c1c(F)cccc1F)C(=O)NCCC1=CCCCC1` (stereo not drawn), with “inactive”. Regarding `Cc1c(C)n(Cc2ccc(Cl)cc2)c2ccc(C(=O)NCCCN3CCOCC3)cc12`, the Potency is 20.6 µM (active).

Regarding `Cc1nnnn1/C(=C\c1ccccc1)C(=O)OCC(=O)N1CC2(C)CC1CC(C)(C)C2` (stereo not drawn), the Potency was 18.4 µM (active). For `O=C1C[C@@H]2c3c(cccc3CN1Cc1ccccc1)C[C@@H](O)[C@H]2O`, the Potency result was “inactive”.

As for `O=C(Nc1ccc(Cl)cc1)C1c2cccc[n+]2CC(=O)N1Cc1ccc2c(c1)OCO2` (stereo not drawn), the Potency was 23.1 µM (active). With `Cc1cc(C)nc(SCC(=O)c2ccc(Cl)cc2)n1`, the Potency entry was “inactive”. Regarding `C=CCn1c(SCc2c(C)noc2C)nc2sc3c(c2c1=O)CCC(C)C3` (stereo not drawn), the Potency was 9.2 µM (active). Consider `COc1ccc2oc(=O)cc(-c3cc4ccccc4o3)c2c1`, for which the Potency entry was “inactive”. For the compound `Cc1noc(C)c1C(=O)OC(C)C(=O)Nc1ccc2c(c1)OCO2` (stereo not drawn), the Potency result was “inactive”.

With `NC(=O)c1c(NC(=O)c2ccccc2)sc2c1CCCC2`, the Potency entry is “inactive”. To `COc1ccc(CNC(=O)C[C@H]2C[C@H](C(=O)N3CCOCC3)[C@@]3(CCC4CCCC4)c4[nH]c5ccc(Cl)cc5c4CCN3C2=O)cc1OC` belongs “inactive”.

Consider `Cc1nnc(Sc2nc3c(c(=O)[nH]c(=O)n3C)n2Cc2ccccc2)s1`, for which the Potency entry was “inactive”. For `O=C(CSc1cccc[n+]1[O-])c1ccc(-c2ccccc2)cc1`, the Potency was 2.82 µM (active).

Turning to `Cc1ccccc1N1CCN(CCCOc2ccc3c(C)cc(=O)oc3c2)CC1`, the Potency entry is “inactive”.
